Results as given in PubChem BioAssay (NCATS).
Records with an inconclusive call do not appear. Values without a mark were called inactive. Calls of active or inactive are those of the source. Calls come from the whole dose curve; as a rule, active = well fitted curve in the direction sought with a large enough effect; inconclusive = small, poorly fitted or top-dose-only effect, or another doubt; inactive = no such curve, though single readings can be large; an effect the other way counts as inactive or inconclusive.

molecular target: Cellular tumor antigen p53 (Homo sapiens) (UniProt P04637); experiment: Primary qHTS for small molecule compounds that upregulate eGFP-tagged delta133p53alpha (in N-terminal) cells. (AID 2060322); conditions: NCI-H358 eGFP-delta133p53alpha fluorescence, 24 h; activation: hits give high values; note: nearly all actives have a fitted effect of over 75% in size; note: potency is the fitted concentration of half-maximal effect;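 for activation: 0% = DMSO vehicle and 100% = reference activator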
Sequence (P04637 whole entry, looked up): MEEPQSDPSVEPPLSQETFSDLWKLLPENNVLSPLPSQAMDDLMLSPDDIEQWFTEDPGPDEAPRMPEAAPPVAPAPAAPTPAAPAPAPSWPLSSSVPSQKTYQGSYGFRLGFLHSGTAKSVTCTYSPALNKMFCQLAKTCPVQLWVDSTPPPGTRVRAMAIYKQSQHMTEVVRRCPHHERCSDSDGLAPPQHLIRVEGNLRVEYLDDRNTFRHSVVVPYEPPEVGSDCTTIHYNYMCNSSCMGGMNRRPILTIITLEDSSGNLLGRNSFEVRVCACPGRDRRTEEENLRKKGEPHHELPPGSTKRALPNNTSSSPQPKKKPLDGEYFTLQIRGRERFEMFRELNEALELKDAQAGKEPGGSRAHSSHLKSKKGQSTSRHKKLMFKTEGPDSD
Summary of the method: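 NCI-H358 cells pre-induced 24 h with 10 ng/ml doxycycline to express N-terminal eGFP-delta133p53alpha, then dosed 24 h at 37C without doxycycline; fixed, Hoechst-stained, GFP intensity by laser scanning cytometry, normalized to DMSO (0%) and 57.5 uM 5-azacytidine (100%).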

SMILES | activation | Potency
CC[C@@H]1[C@H]2CCCCN3C(=O)C[C@H]([C@@H]4[C@H]1OC(=O)[C@H]4C)[C@@H]23 | -0.763% | 
COC(CCc1ccc(O)cc1)CC(=O)CCc1ccc(O)cc1 (centres undefined) | 7.63% | 
COc1cc2c(cc1O)C1(OC)Cc3ccc4c(c3C1N(C)CC2)OCO4 (centres undefined) | 20.5% | 
CC(CCc1ccc(O)cc1)O[C@@H]1O[C@H](CO[C@@H]2OC(CO)[C@H](O)[C@H]2O)[C@@H](O)[C@H](O)[C@H]1O (some centres undefined) | -13.7% | 
C/C=C(\C)C(=O)OC1C(C)C2(O)C(C=C(CO)CC3(O)C(=O)C(C)=CC32)C2C(C)(C)C12OC(C)=O (centres undefined) | 8.93% | 
CC(/C=C/C1(O)C(C)CC(O)CC1(C)C)OC1OC(CO)C(O)C(O)C1O (centres undefined) | -12.2% | 
CCOC(=O)N1CCC(CN(Cc2ccc(Cl)cc2)Cc2ccc([N+](=O)[O-])s2)C1 (centres undefined) | 6.21% | 
C[C@@H](OC(=O)/C=C/c1ccc(O)cc1)C1=C[C@]2(C=C[C@@H]3C(C(=O)O)=CO[C@@H](O[C@@H]4O[C@H](CO[C@@H]5O[C@H](CO)[C@@H](O)[C@H](O)[C@H]5O)[C@@H](O)[C@H](O)[C@H]4O)[C@@H]32)OC1=O | -5.34% | 
C=C1[C@H]2[C@H](O[C@@H]3O[C@H](COC(=O)/C=C/c4cc(OC)c(O)c(OC)c4)[C@@H](O)[C@H](O)[C@H]3O)OC=C(C(=O)O)[C@H]2C[C@@H]1O | -10.7% | 
C[C@@H]1O[C@@H](O[C@H]2[C@H](OC(C#N)c3ccc(O)cc3)O[C@H](CO)[C@@H](O)[C@@H]2O)[C@H](O)[C@H](O)[C@H]1O (some centres undefined) | -19.8% | 
O=C(NNc1ccccc1)c1ccncc1 | -8.33% | 
COc1cc(/C=C/C=O)cc(OC)c1O[C@@H]1O[C@H](CO)[C@@H](O)[C@H](O)[C@H]1O | -14.3% | 
C=C1CC[C@@H]2[C@](C)(CO[C@@H]3O[C@H](CO)[C@@H](O)[C@H](O)[C@H]3O)CCC[C@@]2(C)[C@@H]1CCC1=CCOC1=O | 10.7% | 
C=CCC1=C[C@]2(OC)[C@H](C)[C@@H](c3ccc(OC)c(OC)c3)O[C@]2(OC)CC1=O | -3.57% | 
Fc1ccc2nc(CCC#Cc3ccccn3)cn2c1 | 2.68% | 
CC(NCc1ccc(OCc2cccc(F)c2)cc1)C(N)=O (centres undefined) | -7.16% | 
CC1=CC(=O)CC(C)(C)C1(O)CCC(C)O (centres undefined) | 0.893% | 
CC(C/C=C/C(C)(C)O)C1CCC(C)(O)C(O)C1 (centres undefined) | -11.5% | 
O=C(CC1CC(c2ccc(F)cc2F)=NO1)N1CCOCC1 (centres undefined) | 1.43% | 
COc1cc2c(cc1NS(=O)(=O)c1ccc(Br)cc1C)n(C)c(=O)n2C | -22.3% | 
COc1cc([C@@H]2Oc3c(OC)cc(CCCO)cc3[C@@H]2CO[C@@H]2O[C@H](CO)[C@@H](O)[C@H](O)[C@H]2O)ccc1O | -9.16% | 
Cc1c(C)c(NCC(=O)N(C)C2CCN(Cc3ccc(C(N)=O)cc3)CC2)c(C)c(C)c1N | 1.43% | 
COc1ccc([C@@H]2OC[C@H]3[C@@H]2CO[C@@H]3c2ccc(OC3OC(CO)C(O)C(O)C3O)c(OC)c2)cc1OC (some centres undefined) | 10.7% | 
CC[n+]1c(/C=C/C=C2/N(C)c3ccccc3C2(C)C)sc2ccccc21 | -26.3% | 
C[C@H](NCc1ccc(OCc2ccccc2F)cc1)C(N)=O | 11.5% | 
COc1ccc(C2COc3cc(O)ccc3C2)c(O)c1OC (centres undefined) | -2.29% | 
NC(=O)[C@@H]1CC[C@H](c2ccc(OCc3ccccc3F)cc2)N1 | -11.6% | 
CC1(C)CCC[C@@]2(C)[C@H]1[C@H](O)C=C1COC(=O)[C@@]12O | -4.58% | 
C=C1C(=O)O[C@H]2CC(=C)[C@H]3CC[C@@](C)(O)[C@@H]3CC12 (some centres undefined) |  | 15.1 µM (active)

system: not listed separately; experiment: qHTS for Inhibitors of the Aldehyde Dehydrogenase Family (ALDH1A2, ALDH1A3, ALDH2, ALDH3A1) (AID 2061307); conditions: ALDH inhibition qHTS; series mostly up to 50.3 µM; activity change, negative = inhibition: at the top concentration; note: nearly all actives have a fitted effect of over 50% in size; for Potency: test system not described further here; potency is the fitted concentration of half-maximal effect; for activity change, negative = inhibition: % is set by controls: 0 for no effect and ±100 for the full control effect

SMILES | Potency | activity change, negative = inhibition
Cn1c(N2CCCCS2(=O)=O)nc(C(=O)NCc2ccc(F)cc2)c(O)c1=O | 12.7 µM (active) | 
CC(C)c1ccc2c(c1)CCC1[C@](C)(C(=O)O)CCC[C@]21C (some centres undefined) |  | 8.34%
COC(CCc1ccc(O)cc1)CC(=O)CCc1ccc(O)cc1 (centres undefined) |  | -7.09% [at 34.4 µM]
CCOC(=O)N1CCC(CN(Cc2ccc(Cl)cc2)Cc2ccc([N+](=O)[O-])s2)C1 (centres undefined) |  | -14.6%
O=C(NNc1ccccc1)c1ccncc1 |  | -5.05%
COc1cc2c(cc1NS(=O)(=O)c1ccc(Br)cc1C)n(C)c(=O)n2C |  | -25.4%
CC[n+]1c(/C=C/C=C2/N(C)c3ccccc3C2(C)C)sc2ccccc21 | 22.5 µM (active) | 

molecular target: Aldehyde dehydrogenase, mitochondrial (Homo sapiens) (UniProt P05091); experiment: qHTS for Inhibitors of the Aldehyde Dehydrogenase Family (ALDH2) Primary screen (AID 2061308); conditions: ALDH2 enzyme inhibition qHTS, 1536-well; series mostly up to 56 µM; activity change, negative = inhibition: at the top concentration;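 note: plate controls were vehicle for no effect and reference inhibitor for full effect; nearly all actives have a fitted effect of over 55% in size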

SMILES | activity change, negative = inhibition
COc1cc2c(cc1O)C1(Cc3ccc4c(c3C1O)OCO4)[N+](C)([O-])CC2 (centres undefined) | -25.9%
O=C(O[C@H]1[C@H](Oc2ccc(O)cc2CO)O[C@H](CO)[C@@H](O)[C@@H]1O)c1ccccc1 | -8.67% [at 28 µM]
COc1cc(/C=C/CO[C@@H]2O[C@H](CO)[C@@H](O)[C@H](O)[C@H]2O)cc(OC)c1O[C@@H]1O[C@H](CO)[C@@H](O)[C@H](O)[C@H]1O | -10.3% [at 28 µM]
O=C(OC[C@H]1O[C@@H](Oc2ccccc2COC(=O)C2(O)C=CCCC2O)[C@H](O)[C@@H](O)[C@@H]1O)c1ccccc1 (some centres undefined) | -9.13% [at 28 µM]
CC(C)n1nc(C#Cc2ccccc2)c2c(N)ncnc21 | 4.64%
CC1(C)C=Cc2c(ccc3c2[N+]([O-])=C2C3(O)CC34NC(=O)C5(CCCN5C3=O)CC4C2(C)C)O1 (centres undefined) | 0.609% [at 28 µM]
COc1cc(C[C@@]2(O)CO[C@@H](c3ccc(O[C@@H]4O[C@H](CO)[C@@H](O)[C@H](O)[C@H]4O)c(OC)c3)[C@H]2CO)ccc1O | 0.269% [at 28 µM]
CC1(C)OC(=O)CC(O)C2(C)C1CC(=O)C1(C)C2C(O)CC2(C)C(c3ccoc3)OC(=O)C3OC321 (centres undefined) | -0.822% [at 28 µM]
CC1CCC2(O1)C(C)(C)CC(O[C@@H]1O[C@H](CO[C@@H]3OC[C@](O)(CO)[C@H]3O)[C@@H](O)[C@H](O)[C@H]1O)CC2(C)O (some centres undefined) | -3.84% [at 28 µM]
CC[C@@H]1[C@H]2CCCCN3C(=O)C[C@H]([C@@H]4[C@H]1OC(=O)[C@H]4C)[C@@H]23 | -19.1%
COc1cc2c(cc1O)C1(OC)Cc3ccc4c(c3C1N(C)CC2)OCO4 (centres undefined) | -4.45%
CC(CCc1ccc(O)cc1)O[C@@H]1O[C@H](CO[C@@H]2OC(CO)[C@H](O)[C@H]2O)[C@@H](O)[C@H](O)[C@H]1O (some centres undefined) | 3.44% [at 28 µM]
C/C=C(\C)C(=O)OC1C(C)C2(O)C(C=C(CO)CC3(O)C(=O)C(C)=CC32)C2C(C)(C)C12OC(C)=O (centres undefined) | -13.6% [at 28 µM]
CC(/C=C/C1(O)C(C)CC(O)CC1(C)C)OC1OC(CO)C(O)C(O)C1O (centres undefined) | -4.04%
C[C@@H](OC(=O)/C=C/c1ccc(O)cc1)C1=C[C@]2(C=C[C@@H]3C(C(=O)O)=CO[C@@H](O[C@@H]4O[C@H](CO[C@@H]5O[C@H](CO)[C@@H](O)[C@H](O)[C@H]5O)[C@@H](O)[C@H](O)[C@H]4O)[C@@H]32)OC1=O | 12% [at 16.9 µM]
C=C1[C@H]2[C@H](O[C@@H]3O[C@H](COC(=O)/C=C/c4cc(OC)c(O)c(OC)c4)[C@@H](O)[C@H](O)[C@H]3O)OC=C(C(=O)O)[C@H]2C[C@@H]1O | -0.459% [at 16.9 µM]
C[C@@H]1O[C@@H](O[C@H]2[C@H](OC(C#N)c3ccc(O)cc3)O[C@H](CO)[C@@H](O)[C@@H]2O)[C@H](O)[C@H](O)[C@H]1O (some centres undefined) | 1.44% [at 28 µM]

SMILES | activity change, negative = inhibition
COc1cc(/C=C/C=O)cc(OC)c1O[C@@H]1O[C@H](CO)[C@@H](O)[C@H](O)[C@H]1O | -3.4%
C=C1CC[C@@H]2[C@](C)(CO[C@@H]3O[C@H](CO)[C@@H](O)[C@H](O)[C@H]3O)CCC[C@@]2(C)[C@@H]1CCC1=CCOC1=O | 12.5% [at 28 µM]
C=CCC1=C[C@]2(OC)[C@H](C)[C@@H](c3ccc(OC)c(OC)c3)O[C@]2(OC)CC1=O | 2.76%
Fc1ccc2nc(CCC#Cc3ccccn3)cn2c1 | 1.37%
CC(NCc1ccc(OCc2cccc(F)c2)cc1)C(N)=O (centres undefined) | 2.25%
CC1=CC(=O)CC(C)(C)C1(O)CCC(C)O (centres undefined) | -2.71%
CC(C/C=C/C(C)(C)O)C1CCC(C)(O)C(O)C1 (centres undefined) | -11.5%
O=C(CC1CC(c2ccc(F)cc2F)=NO1)N1CCOCC1 (centres undefined) | 1.15%
COc1cc([C@@H]2Oc3c(OC)cc(CCCO)cc3[C@@H]2CO[C@@H]2O[C@H](CO)[C@@H](O)[C@H](O)[C@H]2O)ccc1O | -2.7% [at 28 µM]
Cc1c(C)c(NCC(=O)N(C)C2CCN(Cc3ccc(C(N)=O)cc3)CC2)c(C)c(C)c1N | -10.5%
COc1ccc([C@@H]2OC[C@H]3[C@@H]2CO[C@@H]3c2ccc(OC3OC(CO)C(O)C(O)C3O)c(OC)c2)cc1OC (some centres undefined) | -0.639% [at 28 µM]
C[C@H](NCc1ccc(OCc2ccccc2F)cc1)C(N)=O | 2.23%
COc1ccc(C2COc3cc(O)ccc3C2)c(O)c1OC (centres undefined) | -13.2%
NC(=O)[C@@H]1CC[C@H](c2ccc(OCc3ccccc3F)cc2)N1 | 6.45%
CC1(C)CCC[C@@]2(C)[C@H]1[C@H](O)C=C1COC(=O)[C@@]12O | -9.07%
C=C1C(=O)O[C@H]2CC(=C)[C@H]3CC[C@@](C)(O)[C@@H]3CC12 (some centres undefined) | -8.14%
